Screens as filed in PubChem BioAssay.
Shown is part of a subset that was picked to be rich in hits.
JMJD2E inh = inhibitors of human JMJD2E histone demethylase | JMJD2E catalytic domain, FDH-coupled NADH fluorescence (FDH is formaldehyde dehydrogenase) | actives 1.6% (n = 230,000) | B2RXH2 | Potency, µM (series often up to 57.1 µM), without a hit: at the top dose activity change, negative = inhibition, usual class: inhibitors; active = well fitted inhibition curve with a large enough effect, not every such curve was filed as active; inconclusive = small, poorly fitted or top-dose-only effect, or another doubt; inactive = no such curve, though single readings can be large or run the other way;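 note: 0% = wells with enzyme and -100% = buffer wells without enzyme; nearly all actives have a fitted effect of over 50% in size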
TDP1 block = TDP1 (human) enzyme inhibition. Q9NUW8. recombinant TDP1, AlphaScreen DNA substrate cleavage. Potency, µM (titrated, usually from 130 µM), without a hit: top-dose activity change, negative = inhibition, usual class: inhibitors. actives 0.28% (n = 350,000); note: nearly all actives have a fitted effect of over 40% in size
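Here, a 5' biotin and 3' phosphotyrosine-FITC DNA oligonucleotide reports Tdp1 activity: intact substrate bridges AlphaScreen beads, while cleavage leaves a 3' phosphate and drops signal. All incubations at room temperature.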
RECQ1 inh = RECQ1 (human) helicase inhibition. Potency, µM (titrated, usually from 57.3 µM), inactives show top-dose activity, negative = inhibition, usual class: inhibitors. P46063. AID 2549. RECQ1 DNA unwinding, red fluorescence kinetic read. actives 0.54% (n = 240,000);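 note: plate controls were vehicle for no effect and no enzyme for full effect; nearly all actives have a fitted effect of over 30% in size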
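RECQ1T1 50 nM; forked duplex (20 bp + 30-nt ss tails) 200 nM, ATP 2 mM final; pH 8.0, 2 mM MgCl2, 2.5 ug/ml poly(dI-dC); 15 min compound preincubation; discontinuous kinetic read over 2 h at RT.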
BLM inh = inhibitors of human Bloom syndrome helicase BLM | recombinant BLM DNA unwinding, fluorescence dequenching | Potency, µM (doses to about 56.1 µM), without a hit: at the top dose activity change, negative = inhibition, usual class: inhibitors | actives 0.2% (n = 350,000) | AID 2528;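 note: plate controls were vehicle for no effect and no enzyme for full effect; nearly all actives have a fitted effect of over 35% in size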
APEX1 inh = inhibitors of human APE1 endonuclease | P27695 | recombinant APE1, TAMRA/BHQ-2 abasic DNA cleavage fluorescence | Potency, µM (doses to about 65.8 µM), for the others: at the top dose activity change, negative = inhibition, hits mostly inhibitors | actives 0.35% (n = 350,000) | AID 2517;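 note: plate controls were vehicle for no effect and reference inhibitor for full effect; nearly all actives have a fitted effect of over 55% in size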
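Incision of a quenched TAMRA/BHQ-2 THF abasic-site duplex (50 nM) by 0.75 nM APE1, after 15 min compound preincubation, measured as fluorescence increase over three 60 s reads. Values normalized to buffer, DMSO and NSC13755 control wells.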
L3MBTL1 block = L3MBTL1 (human) inhibition | Q9Y468 | AlphaScreen L3MBTL1–H3K9me1 peptide binding | Potency, µM (titrated, usually from 57.1 µM), without a hit: at the top dose activity, negative = inhibition, most hits filed as inhibitors | actives 0.66% (n = 230,000) | AID 485360; note: nearly all actives have a fitted effect of over 60% in size
Target sequence (Q9Y468 whole entry, looked up): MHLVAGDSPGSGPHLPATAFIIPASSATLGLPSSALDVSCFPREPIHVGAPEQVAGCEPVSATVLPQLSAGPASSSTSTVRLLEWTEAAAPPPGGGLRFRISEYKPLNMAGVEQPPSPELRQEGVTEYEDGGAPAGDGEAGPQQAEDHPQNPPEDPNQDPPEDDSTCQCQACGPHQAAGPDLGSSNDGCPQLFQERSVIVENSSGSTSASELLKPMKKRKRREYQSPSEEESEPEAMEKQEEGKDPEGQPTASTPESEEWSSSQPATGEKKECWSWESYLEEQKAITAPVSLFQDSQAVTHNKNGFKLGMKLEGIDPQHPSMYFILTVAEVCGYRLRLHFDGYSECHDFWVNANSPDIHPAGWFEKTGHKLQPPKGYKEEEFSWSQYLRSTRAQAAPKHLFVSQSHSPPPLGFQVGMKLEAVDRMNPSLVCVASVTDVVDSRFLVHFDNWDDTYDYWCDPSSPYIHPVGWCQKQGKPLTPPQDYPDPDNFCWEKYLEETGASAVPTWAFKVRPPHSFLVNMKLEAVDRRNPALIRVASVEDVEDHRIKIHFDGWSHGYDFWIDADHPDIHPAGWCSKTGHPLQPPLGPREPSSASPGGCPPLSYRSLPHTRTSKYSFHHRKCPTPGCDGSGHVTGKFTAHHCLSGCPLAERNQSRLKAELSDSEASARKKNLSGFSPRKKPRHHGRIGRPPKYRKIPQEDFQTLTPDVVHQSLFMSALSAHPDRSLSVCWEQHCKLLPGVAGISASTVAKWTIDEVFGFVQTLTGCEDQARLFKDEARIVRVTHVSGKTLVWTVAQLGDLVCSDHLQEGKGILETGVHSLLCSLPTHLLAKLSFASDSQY
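Read-out is AlphaScreen signal from streptavidin donor and nickel chelate acceptor beads (10 ug/mL final each) bridging L3MBTL1 (50 nM) and biotinylated K9-monomethylated H3(1-15) peptide (75 nM), after 30 min compound exposure at room temperature.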
Starred values were filed as active, the others as inactive; i = inactive; ? = inconclusive; . = no result shown; ! = not active in a repeat; [ ] = remark or other dose. Unless noted, calls come from the whole dose curve; as a rule, active = well fitted curve in the direction sought with a large enough effect; inconclusive = small, poorly fitted or top-dose-only effect, or another doubt; inactive = no such curve, though single readings can be large; an effect the other way counts as inactive or inconclusive. Unless noted, % is set by controls: 0 for no effect and ±100 for the full control effect; potency is the fitted concentration of half-maximal effect.

SMILES	JMJD2E inh	TDP1 block	RECQ1 inh	BLM inh	APEX1 inh	L3MBTL1 block
Cc1cccc(N2CCN(C(=O)CN3C(=O)COc4ccc(S(=O)(=O)N5CCC(C)CC5)cc43)CC2C)c1 (stereo not given)	.	4%	.	-7%	.	.
Nc1nnc(CC(=O)N/N=C/c2ccc(-c3cccc(C(=O)O)c3)o2)s1	?	.	11%	-1%	-11%	.
CC(C)(C)OC(=O)CC(=O)NNC(=O)c1nc2ccccc2[nH]1	.	-2%	.	.	.	.
COc1ccc(NS(=O)(=O)c2ccc(-n3cccn3)cc2)cc1OC	.	-4%	.	2%	.	.
COc1ccc(-c2cc(=O)oc3c(O)c(O)ccc23)cc1	.	.	.	10µM*	13%	.
Cc1ccccc1CCNC(=O)c1ccc2c(c1)nc1n2CCCCC1	.	3%	.	0%	.	.
COc1ccc(Br)c(C(=O)Nc2cc3c(cc2N2CCOCC2)n(C)c(=O)n3C)c1	.	0%	.	-1%	.	.
O=C1c2c(O)cc(O)cc2O[C@@]12c1c(cc(O)c3c1O[C@H](c1ccc(O)cc1)[C@@H](O)C3)O[C@@H]2c1ccc(O)cc1	-6%	1%	i	-6%	-2%	-11%
COc1ccc(S(=O)(=O)Nc2cccc(-c3ccc(N4CCC(C)CC4)nn3)c2)c(OC)c1	.	-1%	.	-7%	.	.
CCc1cc(=O)[nH]c(SCc2nc(-c3ccc(C(F)(F)F)cc3)no2)n1	.	0%	.	-1%	.	.
Oc1ccc(CNc2cccc(F)c2F)c2cccnc12	.	.	.	.	35%	25µM*
Oc1ccc2c(c1)OCC1(O)Cc3cc(O)c(O)cc3C21 (stereo not given)	14µM*	-10%[56.1 µM]	-3%	-2%	-1%	.
Cc1cccc(NC(=O)CCNS(=O)(=O)c2ccc3c(c2)CCCC(=O)N3)c1C	.	-4%	.	0%	.	.
O=C(Cc1cccs1)N[C@@H]1C(=O)N2C(C(=O)[O-])=C(C[n+]3ccccc3)CS[C@H]12	.	.	.	.	28µM*	.
O=c1c(-c2ccc(Cl)cc2)[n+]([O-])c2ccccc2n1O	-12%	-1%	-7%	-11%	24%	-4%
O=C1CC(c2ccco2)CC(O)=C1C=NCC1CCNCC1 (stereo not given)	10µM*	?	i	-3%	32µM*	2%
CCNc1ccccc(C(=O)/C=C/c2ccc3c(c2)OCO3)c1=O	20µM*	-3%	?	-21%	-9%	.
CCSS(=O)(=O)c1cccc2cccnc12	3.2µM*	8%	-2%	2%	3%	-8%
O=C(O)c1cccc(Cn2c(Cl)c(/C=N/Nc3ccccc3)sc2=O)c1	-24%	6%	32µM*	?	18%	.
CCCCC1=CC2=CC(=O)C(C)(OC(=O)CC)C(=O)C2=CN1Cc1ccccc1 (stereo not given)	?	15%[12.3 µM]	-8%[11.5 µM]	0%[12.4 µM]	13%[12.4 µM]	.
CC(Oc1ccc(O)cc1)(P(=O)(O)O)P(=O)(O)O	1.6µM*	7%	-6%	-5%	?	.
COC(=O)CCCC1=CC2=CC(=O)C(C)(OC(=O)c3cccs3)C(=O)C2=CN1CCc1c[nH]c2ccccc12 (stereo not given)	5.6µM*!	-9%[21 µM]	i[11.5 µM]	-11%[12.4 µM]	-10%[12.4 µM]	.
O=C1c2ccccc2C(=O)N1c1ncccc1O	.	0%	.	.	.	.
O=C(NC1CC1)C1=C[C@H](c2c[nH]c3ccccc23)C[C@H](OCCCCO)O1	?	1%	36%	1%	-1%	.
CC[C@H](C)[C@H](NC(=O)[C@H](C)NC(=O)[C@H](CC(=O)O)NC(=O)[C@H](CO)NC(=O)[C@@H](N)Cc1cnc[nH]1)C(=O)N[C@@H](Cc1ccccc1)C(=O)N[C@H](C(=O)N[C@@H](CCC(N)=O)C(=O)N[C@@H](CCC(N)=O)C(=O)N[C@@H](Cc1ccc(O)cc1)C(=O)N[C@@H](CO)C(=O)N[C@@H](CCCCN)C(=O)N[C@@H](CC(C)C)C(=O)N[C@@H](CC(C)C)C(=O)N[C@@H](C)C(=O)N[C@@H](CCCCN)C(=O)N[C@@H](CC(C)C)C(=O)N[C@@H](C)C(=O)N[C@@H](CC(C)C)C(=O)N[C@@H](CCC(N)=O)C(=O)N[C@@H](CCCCN)C(=O)N[C@@H](Cc1ccc(O)cc1)C(=O)N[C@@H](CC(C)C)C(=O)N[C@@H](C)C(=O)N[C@@H](CO)C(=O)N[C@H](C(=O)N[C@@H](CC(C)C)C(=O)NCC(=O)N[C@@H](CO)C(=O)N[C@@H](CCCNC(=N)N)C(=O)N[C@H](C(=O)N[C@@H](CO)C(=O)N1CCC[C@H]1C(=O)N1CCC[C@H]1C(=O)N1CCC[C@H]1C(N)=O)[C@@H](C)O)[C@@H](C)CC)[C@@H](C)O	.	8%	-14%	-5%	?	.
SMILES	JMJD2E inh	TDP1 block	RECQ1 inh	BLM inh	APEX1 inh	L3MBTL1 block
CCOc1cc(/C=C2\SC(=S)N(NC(=O)c3cccnc3)C2=O)ccc1O	-4%	-2%	18µM*	-7%	?	-23%
COc1ccc(CNC(=O)COC(=O)c2cc(-c3ccco3)nc3ccccc23)cc1	?	-12%	11µM*	-23%	20µM*	.
N#CC(C#N)=C1C=C2C=C(N3CCCCCC3)CCC2CC1 (stereo not given)	-16%	7%	28µM*	13µM*	?	-19%
COc1cccc(C(=O)Nc2cccc(-c3nc4ncccn4c3C)c2)c1	.	3%	.	1%	.	.
CCOc1ccccc1NC(=O)NCCn1c(=O)oc2ccc(C)cc21	.	5%	.	5%	.	.
COc1cccc(C2c3c(ncn(-c4cccc(C)c4)c3=N)Oc3ccc4ccccc4c32)c1 (stereo not given)	.	4%	.	.	.	.
O=C(CCc1nnc2ccc(NCc3ccco3)nn12)Nc1ccccn1	.	25µM*	.	-12%	7%	.
O=[N+]([O-])c1ccccc1-c1ccc(C(=S)N2CCCCC2)o1	-4%	8%	i	-14%	-2%	?
S=c1[nH]nc(-c2ccccn2)n1/N=C/c1ccco1	-8%	-4%	1%	-4%	-3%	20µM*
CCOC(=O)N1CCN(C(=O)CSCC(=O)Nc2nc(-c3ccc(-c4ccccc4)cc3)cs2)CC1	35µM*	9%	13%	-7%	2%	-3%
O=C(NCc1ccc2c(c1)CCN2C(=O)c1ccncc1)c1ccccc1Cl	.	0%	.	0%	.	.
CCCn1c(=O)c2sccc2n2c(CCCC(=O)N3CCN(c4cccc(C)c4C)CC3)nnc12	.	0%	.	0%	.	.
COc1ccc(OCC(=O)OCC(=O)NC2CCCCC2C)cc1 (stereo not given)	.	-1%	.	.	0%	6%
C=CC[n+]1ccc(/C=C2\C=Cc3cc(C)ccc3N2CC)c2ccccc21	3.2µM*	10%	-19%	?	6%	.
C[C@@](N)(Cc1ccc(O)cc1)C(=O)O	5%	11%[56.1 µM]	-1%	2%	5%	.
CCN1CCN(c2c(/C=C3\SC(=S)N(Cc4ccco4)C3=O)c(C)c(C#N)c(=O)n2C)CC1	13µM*	-5%	-10%	-12%	-5%	.
COc1cc([C@@H]2Oc3cc([C@H]4Oc5cc(O)cc(O)c5C(=O)[C@H]4O)ccc3O[C@H]2CO)ccc1O	28µM*	18%	-23%	-4%	?	.
CC1(OC(=O)CCc2ccccc2)C(=O)C=C2C=C(c3ccc(C#N)cc3)N(CCc3c[nH]c4ccccc34)C=C2C1=O (stereo not given)	16µM*!	-1%[12.3 µM]	-4%	-3%[12.4 µM]	7%[12.4 µM]	.
CNC(=O)CSc1nc2nn(-c3ccccc3)c(=O)c-2c2n1CCCCC2	-8%	6%	-15%	1%	0%	9%
O=C(NC(=S)NNC(=O)c1cc2ccccc2cc1O)c1ccco1	18µM*	10%	i	-6%	-1%	?
COc1ccc(CCNCC(=O)Nc2ccc(C)c(Br)c2)cc1OC	.	.	.	4%	37%	0%
COc1ccc(-c2nc3ccccc3nc2-c2ccc(OC)cc2)cc1	.	.	.	-9%	19%	59%
O=C(Nc1cccc(Oc2ccc(C(=O)O)c(C(=O)O)c2)c1)c1ccc(-c2ccccc2)cc1	-1%	45µM*	-24%	-29%	-7%	.
Cc1ccc(OCCn2cc(/C=N/NC(=O)c3ccncc3)c3ccccc32)cc1	-4%	7%	25µM*	-2%	-7%	-13%
Clc1ccc(N=c2ssnc2Cl)cc1	10µM*	14%[56.1 µM]	i	3%	2%	-19%
